# According to PubChem BioAssay AID504882 (Broad Institute, 2011):
# The campaign covered roughly 1,200 compounds. About 290 (24%) were called active. Another 9% or so got no clear call; they are omitted. No rule for the calls is given here. The list is a sample of the results. Measured potencies and affinities stand elsewhere.
# Assay: cytotoxicity in EBV lymphoblastoid cells, dose response, cytotoxicity control, cell-based, plate reader, cherry-picks, set 2 (AID 504882)
# Details: EBV lymphoblastoid cells (LCL) viability; series mostly up to 19.5 µM
row,SMILES,outcome
1,CC(C)CC1C(=O)N(Cc2cn(CC3CCCCC3)nn2)CCS(=O)(=O)N1Cc1ccc(-c2ccc(F)nc2)cc1 (configuration not stated),inactive
2,CCOC(=O)OC(C)OC(=O)[C@@H]1N2C(=O)[C@@H](NC(=O)[C@H](N)c3ccccc3)[C@H]2SC1(C)C (some centres not stated),inactive
3,CCCc1cc(=O)[nH]c(SCC(=O)NC2CCCCC2)n1,inactive
4,Cc1ccc(C)c(N2CCN(S(=O)(=O)c3ccc4c(c3)CCN4C(=O)CCC(=O)O)CC2)c1,inactive
5,Cc1ccnc(SCCn2c(N3CCN(c4ccccc4)CC3)nc3c2c(=O)[nH]c(=O)n3C)n1,inactive
6,O=C(CCC(=O)NNC(=O)Nc1cccc(Cl)c1)NCc1ccccc1,inactive
7,Cc1ccccc1C(=O)NC(=S)Nc1ccc(N2CCN(C(=O)c3ccccc3)CC2)cc1,inactive
8,COCCNC(=O)NC12CC3(C)CC(C)(CC(C)(C3)C1)C2,inactive
9,COCCn1c(SCc2ccc(C(=O)OC)o2)nnc1-c1c[nH]c2ccccc12,inactive
10,COc1ccc(C(=O)Nc2cccc(C(=O)N/N=C/c3ccc(OC)cc3OC)c2)cc1,inactive
11,CCOc1ccc(OCc2cccc(C(=O)N3CCCC3)c2)cc1,inactive
12,O=S(=O)(N/N=C/c1ccccc1F)c1ccccc1,inactive
13,CSc1nc2cc3c(cc2n1C(=O)c1ccc(C)cc1)OCCO3,inactive
14,Nc1cc2ccncc2c2ccccc12,inactive
15,CC(C)NCC(O)COc1cccc2ccccc12 (configuration not stated),inactive
16,COc1ccc(-n2c(C)c([N+](=O)[O-])c3ccc(O)c(CN(C)C)c32)cc1,inactive
17,Cc1ccc(C(=O)NCC(=O)N(C)Cc2cccc(F)c2)s1,inactive
18,COc1ccc(-n2c(C)c(C(C)=O)c3cc(O)ccc32)cc1,inactive
19,CC(CNC1CCCCC1)OC(=O)c1ccccc1 (configuration not stated),inactive
20,CC(C)c1ccc(OCc2cccc(C(=O)N/N=C/c3cccnc3)c2)cc1,inactive
21,CC(C)(C)c1ccc(-c2noc(CCC(N)=O)n2)cc1,inactive
22,COCCn1c(SCC(=O)NCc2ccco2)nnc1-c1c[nH]c2ccccc12,inactive
23,CCOC(=O)C1=C(C)NC(C)=C(C(=O)OCC)C1C(=O)OCC(=O)N(C)C1CCS(=O)(=O)C1 (configuration not stated),inactive
24,COc1ccc(-c2csc3ncnc(NCCCO)c23)cc1,inactive
25,COc1cc(C2NC(=O)NC(C)=C2C(=O)OC2CCCC(C)C2)cc(Br)c1O (configuration not stated),inactive
26,COc1cccc(CC(=O)NNC(=O)c2ccc3c(c2)OCO3)c1,inactive

row,SMILES,outcome
1,CCCN(CC)c1ncnc2[nH]ncc12,inactive
2,Cc1cc(N2CCOCC2)c2c(N)c(Br)cc(C)c2n1,inactive
3,CCOc1ccccc1C(=O)NC1CC2CCCC(C1)N2Cc1nnnn1Cc1ccco1 (configuration not stated),inactive
4,Nc1ncnc(N2CCc3ccccc32)c1[N+](=O)[O-],inactive
5,CCn1c2ccccc2c2cc(NC(=O)c3ccccc3-c3ccccc3C(=O)O)ccc21,inactive
6,CC(=O)Nc1ccc(C=NNc2nnc(NN=Cc3ccc(NC(C)=O)cc3)c3ccccc23)cc1,inactive
7,CCn1c(NC(=O)c2ccc(C)cc2)c2ccccc2nc1=O,inactive
8,CCCN(CCC)c1ncnc2nc[nH]c12,inactive
9,COc1ccc(CC(C)NCC(O)c2ccc(O)c(NC=O)c2)cc1 (configuration not stated),inactive
10,O=C(c1cccs1)N1CC=C(c2ccccc2)CC1,inactive
11,CCN1C(=O)[C@@H]2[C@@H](c3ccc(-c4ccc(Cl)c(Cl)c4)cc3)N3CCC[C@@]3(C(=O)OC)[C@@H]2C1=O,inactive
12,CCOC(=O)N1CCN(C(=O)C2CCC(=O)N(Cc3ccccc3OC)C2)CC1 (configuration not stated),inactive
13,Cc1ccc(-c2cc(N)n3nc(-c4ccc(C)cc4)cc3n2)cc1,inactive
14,Fc1ccc2[nH]c3c(N4CCN(c5ccccc5)CC4)ncnc3c2c1,inactive
15,O=[N+]([O-])c1ccc2ncnc(N3CCN(Cc4ccc5c(c4)OCO5)CC3)c2c1,inactive
16,CC(C)(C)OC(=O)N1Cc2ccccc2C[C@H]1C(=O)NCC(=O)Nc1ccc2c(c1)OCCO2,inactive
17,O=C(C1CCCCC1)N1CCN(c2ncccn2)CC1,inactive
18,COC(=O)c1ccccc1NC(=O)CC(=O)Nc1ccccc1C(=O)OC,inactive
19,O=C(NCCCN1CCCCC1)c1ccc2c(c1)NC(=O)c1ccccc1S2,inactive
20,CCOc1ccc(NC(=O)c2ccc(N3CC4CC(C3)c3cccc(=O)n3C4)c(NC(=O)c3cccnc3)c2)cc1 (configuration not stated),inactive
21,CSc1ccccc1OCc1cc(C(=O)N2CCC[C@H]2C(N)=O)no1,inactive
22,COC(CNC(=O)c1ccc(N2CCC3(CC2)OCCO3)c([N+](=O)[O-])c1)OC,inactive
23,Cc1ccnc(NC(=O)c2ccc(C(=O)c3ccccc3)cc2)c1,inactive
24,COc1ccc(C(=O)Nc2cc(C)c(NC(=O)c3ccccc3OC)cn2)cc1,inactive
25,COc1ccccc1-c1ccccc1C1=CC(=O)CC(C)(C)C1=O,inactive
26,COc1ccc(C2=NN(C(=O)CSC3=NN4CCCC(=O)N=C4S3)C(c3cccc(OC)c3OC)C2)cc1 (configuration not stated),inactive

row,SMILES,outcome
1,O=C(O)c1ccc(N/N=C/c2cc3cc4c(cc3nc2Cl)OCCO4)cc1,inactive
2,Clc1ccc(-c2ccnc(Oc3ccc4ccccc4c3)n2)cc1,inactive
3,CCOC(=O)[C@H]1[C@H]2COc3ccc(OC)cc3[C@@H]2N2C(=O)CN(C)C(=O)[C@@]12C,inactive
4,CN(C)CCCC1(c2ccc(F)cc2)OCc2cc(C#N)ccc21 (configuration not stated),inactive
5,CC1(C)Cc2nc3sc4c(SCC(=O)O)ncnc4c3cc2CO1,inactive
6,COc1ccc(C=C2OC(=O)C(C(C)=O)=C2O)cc1,inactive
7,COc1ccc(-c2oc3ncnc(NCCN4CCOCC4)c3c2-c2ccc(OC)cc2)cc1,inactive
8,CCN(CC(=O)Nc1ccc(NC(C)=O)cc1)C(=O)c1cccnc1Sc1ccc(C)c(C)c1,inactive
9,COc1ccc(N2Cc3cccc(C(=O)NC(C)CCc4ccco4)c3C2=O)cc1 (configuration not stated),inactive
10,COc1ccc(-c2cc(C(=O)N3CCCC3)no2)cc1,inactive
11,CC(Sc1nc(-c2ccc(F)cc2)cs1)C(=O)N1c2ccccc2CC1C (configuration not stated),inactive
12,Cc1ccc(CN2C(=O)CCC2C(=O)NCCCN2CCC(C)CC2)cc1 (configuration not stated),inactive
13,Cc1cnc(NC(=O)c2ccc(OCC3CCCO3)cc2)s1 (configuration not stated),inactive
14,O=C(O)c1ccc(N/N=C/c2ccc3ncccc3c2)cc1,inactive
15,CCN(CC)S(=O)(=O)c1ccc(N=NC2=C(O)CCCC2=O)cc1,inactive
16,CCN(CC)S(=O)(=O)c1cccc(-n2c(O)c(C=Nc3ccccc3C(=O)O)c3ccccc3c2=O)c1,inactive
17,COc1ccc(C(=O)CN(CCC(=O)O)S(=O)(=O)c2ccc([N+](=O)[O-])cc2)cc1,inactive
18,O=C(NCCc1ccccc1)c1ccc2nccnc2c1,inactive
19,CCN(C(=O)CSc1nnc(Nc2cccc(C)c2C)s1)C1CCS(=O)(=O)C1 (configuration not stated),inactive
20,CCCC(C)NC(C)C(=O)NC1CCCC1 (configuration not stated),inactive
21,COCCNC(=O)C1CCC(CNS(=O)(=O)c2ccccc2)CC1 (configuration not stated),inactive
22,Cc1ccc(-c2nnn(CC(=O)N(Cc3ccco3)C(C(=O)NC(C)(C)C)c3ccncc3)n2)o1 (configuration not stated),inactive
23,COCCCNC(=O)CN1C(=O)COc2ccc(S(=O)(=O)N3CCOCC3)cc21,inactive
24,O=C(CN1C(=O)c2ccccc2S1(=O)=O)c1ccccc1F,inactive
25,CN(Cc1ccccc1)c1nc(N)c([N+](=O)[O-])c(NCc2ccccc2)n1,inactive
26,CCCCCn1c(N2CCOCC2)nc2c1c(=O)n(CC(N)=O)c(=O)n2C,inactive

row,SMILES,outcome
1,NC(=O)N/N=C/c1ccc(N2CCOCC2)s1,inactive
2,CCCCCC(=O)N1C[C@@H](O)[C@H](n2cc(C3CC3)nn2)C[C@@H]1c1ccc(C)cc1,inactive
3,CCN1CCN(Cc2ccc(NC(=O)c3ccc(C)c(NC(=O)c4cccc5[nH]ccc45)c3)cc2C(F)(F)F)CC1,inactive
4,CCN1CCN(Cc2ccc(NC(=O)c3ccc(C)c(NC(=O)N4CCNC4=O)c3)cc2C(F)(F)F)CC1,inactive
5,COc1ccc(/C(CC2OC(=O)c3ccccc32)=N\NC(N)=O)cc1 (configuration not stated),inactive
6,c1ccc2c(-c3ccncc3)c[nH]c2c1,inactive
7,C[C@@H]1CN([C@@H](C)CO)C(=O)c2cc(NC(=O)Nc3ccccc3)ccc2O[C@H]1CN(C)C(=O)Nc1cccc2ccccc12,inactive
8,c1ccc(C2c3[nH]c4ccccc4c3CCN2Cc2cccn2-c2ccccn2)nc1 (configuration not stated),inactive
9,COc1ccccc1NC(=O)C(=O)N/N=C(\C)CC(=O)Nc1ccccc1C(F)(F)F,inactive
10,COc1ccc(C(=O)N2CC(=O)Nc3ccccc32)cc1S(=O)(=O)N1CCCC1,inactive
11,COc1ccc(N2C(=O)CC(Sc3nnc(-c4ccccc4)o3)C2=O)cc1 (configuration not stated),inactive
12,COc1cc(OC)cc(-c2c(C#Cc3ccsc3)c3cc(-c4cc(OC)c(OC)c(OC)c4)ccc3n2C)c1,inactive
13,Cc1nc(N)nc(SCc2ccc([N+](=O)[O-])cc2)c1N,inactive
14,COCCCn1cnnc1SCC(=O)Nc1ccc(S(=O)(=O)N2CCCC2)cc1,inactive
15,O=C(CCN1CCC(c2ccccc2)C1)c1ccc2c(c1)OCCO2 (configuration not stated),inactive
16,COCCn1c(C)cc(C(=O)COC(=O)C23CC4CC(CC(O)(C4)C2)C3)c1C,inactive
17,CC(C)OCCCNC(=O)C1CCC(CNS(=O)(=O)c2ccccc2)CC1 (configuration not stated),inactive
18,COC(=O)c1cc2n(n1)CCN(Cc1ccccc1Cl)C2=O,inactive
19,COc1ccc(OC)c2c1sc(=NC(=O)c1ccco1)n2C,inactive
20,CCc1cc2c(Sc3nc4ccccc4s3)ncnc2s1,inactive
21,c1ccc(-n2nnc3c(N4CCOCC4)ncnc32)cc1,inactive
22,Cc1ccc(CNC(=O)C2CCN(S(=O)(=O)c3c(C)noc3/C=C/c3ccco3)CC2)cc1,inactive
23,COc1cc(Cl)cc(C(c2c(C(=O)O)[nH]c3ccccc23)c2c(C(=O)O)[nH]c3ccccc23)c1O,inactive
24,Cn1cccc1C(=O)OCC(=O)Nc1ccc2c(c1)OCO2,inactive
